High-throughput results as filed in PubChem.
TLR4 MyD88 comp: blocks binding of human TLR4 to MyD88; O00206+Q99836; HeLa CL3-4 TLR4/MyD88 BLA complementation, FRET ratio; inhibition, % at 8.4 µM; hit rate 0.18% among 200,000; AID 861; in the data active = inhibition above about 25%;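 note: 0% = vehicle and 100% = reference inhibitor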
TLR9-MyD88 inh: TLR9-MyD88 interaction inhibition | hit rate 0.21% among 340,000 | AID 504734 | Q9NR96+Q99836 | CHO BLA complementation TLR9-MyD88, CCF4 FRET ratio | inhibition, % at 4.98 µM;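 active = inhibition above the mean over all tested compounds plus 3 SD, cut at about 21% in these data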;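 note: 0% = DMSO only wells and 100% = clavulanate BLA inhibitor control wells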
Target sequence (Q99836 whole entry, looked up): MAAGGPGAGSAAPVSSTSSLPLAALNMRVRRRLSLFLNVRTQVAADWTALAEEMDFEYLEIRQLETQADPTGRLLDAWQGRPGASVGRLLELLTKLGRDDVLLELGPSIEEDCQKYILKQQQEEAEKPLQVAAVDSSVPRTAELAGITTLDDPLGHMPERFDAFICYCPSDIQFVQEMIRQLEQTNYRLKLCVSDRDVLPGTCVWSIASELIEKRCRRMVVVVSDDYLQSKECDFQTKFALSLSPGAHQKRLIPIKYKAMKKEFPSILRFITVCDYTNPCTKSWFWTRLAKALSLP
Target sequence (Q9NR96 whole entry, looked up): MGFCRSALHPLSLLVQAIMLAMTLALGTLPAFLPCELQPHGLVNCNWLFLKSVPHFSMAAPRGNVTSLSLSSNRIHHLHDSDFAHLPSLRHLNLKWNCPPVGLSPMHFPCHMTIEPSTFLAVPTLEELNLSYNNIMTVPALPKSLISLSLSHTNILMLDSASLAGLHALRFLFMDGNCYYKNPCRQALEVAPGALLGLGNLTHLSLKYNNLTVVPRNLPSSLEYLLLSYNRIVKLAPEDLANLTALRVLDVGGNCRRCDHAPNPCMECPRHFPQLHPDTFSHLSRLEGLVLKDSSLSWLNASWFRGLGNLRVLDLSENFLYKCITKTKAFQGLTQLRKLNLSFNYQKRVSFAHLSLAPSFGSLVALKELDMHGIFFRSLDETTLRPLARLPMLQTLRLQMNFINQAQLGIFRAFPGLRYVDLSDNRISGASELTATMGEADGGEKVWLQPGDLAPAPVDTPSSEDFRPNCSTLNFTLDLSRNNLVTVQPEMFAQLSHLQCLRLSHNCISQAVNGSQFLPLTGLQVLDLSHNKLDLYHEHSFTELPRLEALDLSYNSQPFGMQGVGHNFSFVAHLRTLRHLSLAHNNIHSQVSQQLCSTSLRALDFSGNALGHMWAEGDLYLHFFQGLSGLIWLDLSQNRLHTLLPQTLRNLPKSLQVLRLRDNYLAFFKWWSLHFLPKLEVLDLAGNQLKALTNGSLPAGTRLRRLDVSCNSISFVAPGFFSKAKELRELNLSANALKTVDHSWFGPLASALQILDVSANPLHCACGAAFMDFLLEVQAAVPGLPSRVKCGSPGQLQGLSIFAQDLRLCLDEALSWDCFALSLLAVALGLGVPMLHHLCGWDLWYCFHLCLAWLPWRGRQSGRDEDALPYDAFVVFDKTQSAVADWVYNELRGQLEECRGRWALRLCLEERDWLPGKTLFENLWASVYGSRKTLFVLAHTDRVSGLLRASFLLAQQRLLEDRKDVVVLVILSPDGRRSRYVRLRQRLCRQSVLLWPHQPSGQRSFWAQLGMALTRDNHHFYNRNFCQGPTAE
NOD2 RIPK2 PPI: blocks binding of human NOD2 to RIPK2. AID 624267. hit rate 0.38% among 360,000. O43353. inhibition, % at 4.98 µM. CHO BLA complementation NOD2-RIPK2, CCF4 ratio; in the data active = inhibition above about 21%;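 note: 0% = vehicle only and 100% = reference blocker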
PRMT1 FP inh: PRMT1 (human) inhibition, primary screen; recombinant PRMT1, activity-based probe fluorescence polarization; inhibition, % at 2.79 µM; hit rate 1.3% among 370,000;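 active = inhibition above about 21% made by adding two undisclosed values, limit read from the data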
rCAG binder: binds r(CAG) RNA repeats. hit rate 1.3% among 370,000. inhibition, % at 3 µM. r(CAG) RNA repeat, TO-PRO-1 dye displacement fluorescence;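 active = inhibition above the plate cutoff, the mean of all test compounds on that plate plus 3 SD, cut at about 35% in these data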;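 note: 0% = DMSO alone and 100% = 100 µM mitoxantrone as full dye displacement; higher means more dye released from RNA so lower well fluorescence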
ABHD5-PLIN5 inh: blocks binding of human ABHD5 to perilipin-5; Split G. princeps luciferase complementation, luminescence, 4 h; inhibition, % at 4 µM; hit rate 0.78% among 360,000; AID 602281;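 active = inhibition above the mean inhibition across every tested compound plus 3 SD, cut at about 22% in these data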;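 note: 0% = DMSO only wells and the 100% control is not disclosed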
PRMT1 inh conf: PRMT1 (human) inhibition, FP confirmation; shares compounds with PRMT1 FP inh; recombinant His-PRMT1, activity-based probe fluorescence polarization; hit rate 42% among 3,300; inhibition, % at 2.79 µM;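 active = mean inhibition across replicates above the hit cutoff derived for the earlier primary screen, cut at about 22% in these data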
The depositor's hits bear a star; · = not tested or not shown. An excerpt weighted towards active compounds, which were near 3.3% of everything screened.

SMILES	TLR4 MyD88 comp	TLR9-MyD88 inh	NOD2 RIPK2 PPI	PRMT1 FP inh	rCAG binder	ABHD5-PLIN5 inh	PRMT1 inh conf
Oc1ccc(CNc2ccccc2Cl)c2cccnc12	·	·	·	56*	·	·	65*
CCOC(=O)/C=C/C(=O)Nc1ccc(S(=O)(=O)Nc2cc(C)on2)cc1	·	-5	-3	-2	7	8	·
Cc1ccccc1NC(=O)COC(=O)CCc1ccccc1	3	-3	-3	-4	-3	-1	·
O=C(CCNC(=O)c1ccco1)NCCc1ccc(Cl)cc1	·	3	-4	47*	-2	12	1
O=c1[nH]c2c(s1)C=Nc1ccccc1N2	-1	0	3	69*	-92	-19	85*
CC(=O)N(c1ccc2oc(=O)sc2c1)S(=O)(=O)c1ccccc1	-10	-2	1	91*	25	8	65*
CC(=O)N1CCN(C(=O)CN2C(=O)NC(C)(c3ccc4ccccc4c3)C2=O)CC1 (stereo not given)	·	-1	-4	-4	1	3	·
CCOC(=O)N1CCN(C(=O)c2ccc3oc(CCCc4ccccc4)nc3c2)CC1	·	-3	-4	31*	-11	-2	-1
O=C(O)c1ccccc1NS(=O)(=O)c1ccc(N/N=C/c2cccc(O)c2O)c([N+](=O)[O-])c1	·	-11	-1	35*	92*	-8	29*
CCOC(=O)N1CCN(C(=O)C[C@H]2C[C@@]3(C(=O)OC)C(=C[C@H](C(C)(C)C)O[C@@H]3C)N(Cc3ccco3)C2=O)CC1	·	·	·	-2	-1	·	·
Nc1nc(-c2ccco2)c(-c2ccco2)s1	-4	3	-6	40*	12	20	4
N#CCc1c(C#N)c(N)nc(N2CCCC(O)C2)c1C#N (stereo not given)	-12	4	-8	31*	4	7	3
C=CCNC(=O)/C(C#N)=C/c1ccccc1Cl	6	-4	3	2	4	6	·
CN1CC=C2C(C#N)=C(N)C(C#N)(C#N)[C@H](c3cccc(Cl)c3)C2C1 (stereo not given in full)	5	-12	-4	26*	-16	-10	13
CCOC(=O)Cc1csc(NC(=O)c2ccc(C)c(S(=O)(=O)N3CCOCC3)c2)n1	·	2	4	2	7	-4	·
Cc1ccc(N2C(=O)CS/C2=N\C(=S)Nc2ccccc2)cc1	·	·	-8	28*	7	-46	3
Cc1ccc(OCc2nnc(SCC(=O)Nc3ncc(C)s3)o2)cc1	·	11	-10	30*	7	-37	2
O/N=C1\CCC\C1=C/c1ccco1	13	-1	-10	2	4	-2	·
C#CCOCCOCCOCCNc1nc(N2CCN(C(=O)CCCCCCCCCCNC(=O)[C@@H](CCC(=O)O)n3cc(CCCCCN)nn3)CC2)nc(N2CCN(C(=O)CCCCCCCCCCNC(=O)[C@@H](CCC(=O)O)n3cc(CCCCCN)nn3)CC2)n1	·	-11	2	2	6	14	·
COc1ccc(C)cc1S(=O)(=O)n1c([N+](=O)[O-])cnc1C	·	-3	3	3	2	0	·
C[n+]1c2n(c3ccccc31)N=C(c1ccccc1)CS2	7	11	1	48*	5	-8	8
O=C(CSc1nccc(=O)[nH]1)Nc1ccc(S(=O)(=O)N2CCOCC2)cc1	-5	4	1	49*	3	-10	9
O=C1CCCN1CCC1CCN(C2CC(=O)N(Cc3ccc(N4CCCC4=O)cc3)C2=O)CC1 (stereo not given)	16	1	-5	93*	-2	17	7
Cc1cccc(C)c1N=Nc1c(C)cc(O)cc1C	·	-2	-10	-1	6	-8	·
O=C(OCC#CCSc1nnc(-c2ccc(Cl)cc2)o1)c1ccc(F)cc1	·	·	·	-2	·	·	·
SMILES	TLR4 MyD88 comp	TLR9-MyD88 inh	NOD2 RIPK2 PPI	PRMT1 FP inh	rCAG binder	ABHD5-PLIN5 inh	PRMT1 inh conf
Cc1ccc(S(=O)(=O)N2[C@@H](c3ccc(F)cc3)C(C(=O)O)=CC[C@H]2c2cccc(Cl)c2)cc1	·	-17	-22	-2	8	-10	·
CC(C)c1csc(CN2CCC(C(=O)Nc3cccc(-c4ccco4)c3)CC2)n1	·	-11	11	27*	29	5	-1
Cc1[nH]n(-c2ccccc2)c(=S)c1C=Nc1cccc([N+](=O)[O-])c1	3	-16	0	95*	4	-39	98*
CCC(=O)/C=C1/Sc2ccccc2N1CC	11	-6	-4	29*	7	-7	27*
Cc1ccc([N+](=O)[O-])cc1NC(=O)/C=C/C(=O)O	·	-7	-14	49*	-3	1	5
CCOc1ccc(CNC(=O)c2ccc3c(c2)N(CC)CCS3)cc1	·	0	8	25*	7	-3	-1
Nc1ccc(O)c2c1C(=O)c1ccccc1C2=O	14	-2	10	17	24	1	·
Cc1cc(N)n(-c2ccc(C)c(C)c2)n1	-2	-12	-3	-1	-2	-1	·
Cc1cccc(C)c1NC(=O)C1(C)CSCC(=O)N1Cc1ccco1 (stereo not given)	·	·	4	1	4	11	·
CCOC(=O)[C@]12CCCC=C1N(Cc1cccc3ccccc13)C(=O)[C@H](CC(=O)N1CCCCC1)C2	·	·	-1	6	3	0	·
FC(F)(F)c1ccc(Cl)c(-n2c(-c3cc(-c4ccco4)[nH]n3)n[nH]c2=S)c1	·	-5	-12	25*	23	-10	28*
COc1ccc(-n2c(N)c(C(=O)NCc3ccco3)c3nc4ccccc4nc32)cc1OC	2	1	-7	3	9	20	·
CCCCONc1ncnc2nonc12	3	6	3	-2	-3	-3	·
O=S(=O)(Nc1cc(Sc2ncn[nH]2)c(O)c2ccccc12)c1ccccc1	-8	·	-3	64*	22	-4	111*
O=C(O)c1cc(-c2ccc3ccccc3n2)nc2ccccc12	·	-4	2	-1	2	6	·
COc1ccc(C(CNC(=O)c2cccc(S(=O)(=O)N3CCCCC3)c2)N2CCCC2)cc1 (stereo not given)	·	9	2	-4	1	2	·
COC(=O)[C@@]1(C)[C@H]2C(=O)N(C)C(=O)[C@H]2[C@H]2CN=C(SCC(=O)c3ccccc3)N21	·	-2	13	76*	4	-20	80*
O=C1N=C(N2CCN(c3ccccc3)CC2)S/C1=C/c1cccs1	15	-20	1	-2	1	4	·
O=C(O)CCCN1C(=O)/C(=C\C(Cl)=C\c2ccccc2)SC1=S	·	1	-1	3	12	-9	·
COCCCn1cc(CN2CC(N3CCCCC3)CS2(=O)=O)nn1 (stereo not given)	·	·	3	1	2	-7	·
Cn1cc(Br)c(NC(=O)/C=C/C(=O)O)n1	·	-2	-14	36*	0	3	4
